Assay results: PubChem BioAssay AID624141 (Broad Institute, 2012)
The whole screen tested about 17,000 compounds, of which about 260 (1.5%) were called active.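 Rule for the calls: active = spot fluorescence over background with P-value below 7% in all four replicate spots, showing protein binding; inactive = the rest.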 The sample as a whole holds a higher share of actives than the screen did.

Biological target: Myc proto-oncogene protein (Homo sapiens) (UniProt P01106)
Experiment: small molecules binding His-tagged c-Myc – biochemical, small molecule microarray, anti-His fluorescence, primary screen (AID 624141)

Sequence of Myc proto-oncogene protein (Homo sapiens) (P01106 whole entry, looked up): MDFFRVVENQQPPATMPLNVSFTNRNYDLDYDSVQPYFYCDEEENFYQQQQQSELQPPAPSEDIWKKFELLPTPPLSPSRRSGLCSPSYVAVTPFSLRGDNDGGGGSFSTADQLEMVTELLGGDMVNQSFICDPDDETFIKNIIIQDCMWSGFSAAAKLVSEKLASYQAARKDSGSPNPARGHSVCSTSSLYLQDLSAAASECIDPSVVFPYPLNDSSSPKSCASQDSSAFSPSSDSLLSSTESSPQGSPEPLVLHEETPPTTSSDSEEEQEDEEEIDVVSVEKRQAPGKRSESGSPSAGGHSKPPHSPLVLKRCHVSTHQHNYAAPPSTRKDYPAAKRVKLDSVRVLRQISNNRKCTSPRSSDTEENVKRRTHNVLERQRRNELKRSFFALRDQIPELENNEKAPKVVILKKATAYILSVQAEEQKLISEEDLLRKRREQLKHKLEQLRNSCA

Row | SMILES | outcome
1 | COc1cc(O[C@@H]2O[C@H](CO[C@H]3OC[C@](O)(COC(=O)c4ccc(O)c(OC)c4)[C@H]3O)[C@@H](O)[C@H](O)[C@H]2O)ccc1O | inactive
2 | O=C(NCCCn1ccnc1)c1cnn2c(C(F)(F)F)cc(-c3ccccc3)nc12 | inactive
3 | C[C@@H]1CN([C@@H](C)CO)C(=O)CCCn2cc(nn2)CO[C@@H]1CN(C)C(=O)C1CCCCC1 | inactive
4 | CCO[C@H]1OC(C(=O)O)=C[C@@H](C2CCCCC2)[C@@H]1CCCO | inactive
5 | COC(=O)c1cc(C)sc1NC(=S)Nc1ncn(Cc2ccc(F)cc2Cl)n1 | inactive
6 | C[C@H](CO)N1C[C@H](C)[C@@H](CN(C)Cc2ccc(C(F)(F)F)cc2)Oc2ccc(NC(=O)CCN3CCOCC3)cc2C1=O | inactive
7 | CCOC(=O)c1ccc(COC(=O)c2cc(=O)[nH]c3ccccc23)o1 | inactive
8 | C[C@@H]1CN([C@@H](C)CO)C(=O)Cc2cc(NC(=O)Nc3ccc(F)cc3)ccc2O[C@@H]1CN(C)C | inactive
9 | COc1ccc(C#Cc2ccc3c(c2)[C@]2(C(=O)N3)[C@H](C(=O)N3CCc4cc(OC)c(OC)cc4C3)[C@H]3C(=O)O[C@H](c4ccccc4)[C@H](c4ccccc4)N3[C@@H]2c2ccc(O)cc2)cc1 | inactive
10 | COc1cc(CN2CCN(CCO)CC2)c([N+](=O)[O-])cc1OC | inactive
11 | C[C@@H]1CCCCO[C@H](CN(C)Cc2ccccc2)[C@H](C)CN([C@@H](C)CO)C(=O)c2cc(NS(=O)(=O)c3ccccc3)ccc2O1 | inactive
12 | C[C@H](CO)N1C[C@H](C)[C@H](CN(C)CC2CC2)Oc2ccc(NC(=O)c3ccncc3)cc2C1=O | inactive
13 | O=C1C(=O)N(CCn2c3ccccc3c3nc4ccccc4nc32)c2ccccc21 | inactive
14 | O=C(O)c1cccc(S(=O)(=O)Nc2ccc(O)cc2Sc2nc3ccccc3s2)c1 | inactive
15 | C[C@@H]1CN([C@H](C)CO)C(=O)c2cccc(NS(=O)(=O)c3cccs3)c2O[C@@H]1CN(C)C(=O)Nc1cccc2ccccc12 | inactive
16 | C[C@H]1CN([C@@H](C)CO)C(=O)Cc2cc(NC(=O)Nc3ccccc3)ccc2O[C@H]1CN(C)Cc1ccncc1 | inactive
17 | CN(C)c1ccc(NC(=O)CSc2nc3c(c(C(F)(F)F)c2C#N)CCCCCC3)cc1 | inactive
18 | Cc1c(NC(=O)/C(C#N)=C/c2ccccc2Cl)c(=O)n(-c2ccccc2)n1C | inactive
19 | C[C@@H]1CN([C@@H](C)CO)C(=O)c2cc(NC(=O)C3CCCCC3)ccc2O[C@@H](C)CCCCO[C@@H]1CN(C)Cc1ccc(C(=O)O)cc1 | inactive
20 | C[C@@H]1CCCCO[C@@H](CN(C)C(=O)c2ccccc2)[C@@H](C)CN([C@@H](C)CO)C(=O)c2cc(NS(=O)(=O)c3ccccc3)ccc2O1 | inactive
21 | COc1ccccc1N(CC(=O)N1CCCCC1)S(C)(=O)=O | inactive
22 | O=C1O[C@H](c2ccccc2)[C@H](c2ccccc2)N2[C@H]1[C@@H](C(=O)N1CCN(c3ncccn3)CC1)[C@]1(C(=O)Nc3ccccc31)[C@H]2c1ccc(OCCO)cc1 | inactive
23 | Cc1cc(C)cc(Oc2c(C(F)(F)F)oc3cc(OCC(=O)O)ccc3c2=O)c1 | active
24 | C=CCOC(=O)[C@H]1[C@@H]2C(=O)O[C@@H](c3ccccc3)[C@@H](c3ccccc3)N2[C@@H](c2ccc(OCCOC(=O)[C@H]3C[C@H]4C(=O)NCC(=O)N4[C@H]3c3ccc(O)cc3)cc2)[C@]12C(=O)Nc1ccccc12 | inactive
25 | C[C@H](CO)N1C[C@H](C)[C@H](CN(C)Cc2ccc(C(F)(F)F)cc2)Oc2c(NC(=O)C3CCOCC3)cccc2C1=O | inactive

Row | SMILES | outcome
26 | CN(C)c1nc(N)nc(CSc2ccccn2)n1 | inactive
27 | C[C@@H]1CN([C@H](C)CO)C(=O)Cc2cc(NC(=O)C3CC3)ccc2O[C@H]1CN(C)Cc1ccc(Cl)c(Cl)c1 | active
28 | Cc1cc(C)nc(SC2CCCCC2NS(=O)(=O)c2ccc(Cl)cc2)n1 (centres undefined) | inactive
29 | C[C@@H]1CCCCO[C@H](CN(C)C(=O)Nc2ccc3c(c2)OCO3)[C@H](C)CN([C@H](C)CO)C(=O)c2cc(NS(C)(=O)=O)ccc2O1 | inactive
30 | Cc1ccc(OCC(=O)Nc2cc(-c3nc4cc(C)c(C)cc4o3)ccc2C)cc1 | inactive
31 | Cc1noc(C)c1NC(=O)Nc1cccc2c1O[C@@H](CN(C)Cc1ccc3c(c1)OCO3)[C@@H](C)CN([C@@H](C)CO)C2=O | inactive
32 | Cc1cccc(OCCCC(=O)Nc2sc3c(c2C(N)=O)CCCC3)c1C | inactive
33 | C[C@@H]1CCCCO[C@@H](CN(C)C(=O)CCC(F)(F)F)[C@@H](C)CN([C@H](C)CO)C(=O)c2cc(NC(=O)CCC(F)(F)F)ccc2O1 | inactive
34 | C[C@@H]1CN([C@H](C)CO)C(=O)c2cccc(NC(=O)Nc3ccccc3)c2O[C@@H]1CN(C)C(=O)NC1CCCCC1 | inactive
35 | COc1ccccc1NC(=O)c1ccc(OCC(=O)Nc2ccccc2F)cc1 | inactive
36 | COc1ccc(C[C@H]2COC(=O)[C@@H]2Cc2ccc(O[C@@H]3O[C@H](CO)[C@@H](O)[C@H](O)[C@H]3O)c(OC)c2)cc1OC | inactive
37 | C=CC1c2cc(O)c(OC)cc2CCN1Cc1cccc(OC(F)(F)F)c1 (centres undefined) | inactive
38 | CC(C)NC(=O)Nc1ccc2c(c1)C(=O)N([C@@H](C)CO)C[C@H](C)[C@H](CN(C)C(=O)c1ccccc1)OCCCC[C@@H](C)O2 | inactive
39 | O=C1c2ccccc2[C@](Cc2ccccc2I)(C(=O)NCc2ccccc2)[C@H](c2ccc(CO)cc2)N1C1CCCCC1 | inactive
40 | C[C@H](CO)N1C[C@H](C)[C@@H](CN(C)Cc2ccccc2)Oc2c(NC(=O)C3CCOCC3)cccc2C1=O | inactive
41 | COC(=O)C(CC#Cc1ccc2c(c1)[C@]1(C(=O)N2)[C@H](c2ccccc2OCCO)N2[C@H](c3ccccc3)[C@H](c3ccccc3)OC(=O)[C@H]2[C@@H]1C(N)=O)C(=O)OC | inactive
42 | O=C(c1ccc(F)cc1)C1CCN(CCCCc2ccccc2)CC1 | inactive
43 | CN(CC(=O)O)S(=O)(=O)c1ccc(F)c2ccccc12 | inactive
44 | Cc1noc(C)c1S(=O)(=O)Nc1ccc2c(c1)CC(=O)N([C@@H](C)CO)C[C@H](C)[C@H](CN(C)S(=O)(=O)c1ccc(Cl)cc1)O2 | inactive
45 | C[C@@H]1CCCCO[C@@H](CN(C)C(=O)Nc2ccccc2)[C@@H](C)CN([C@@H](C)CO)C(=O)c2cc(N(C)C)ccc2O1 | inactive
46 | C[C@@H]1CN([C@H](C)CO)C(=O)c2cc(NC(=O)Nc3ccc4c(c3)OCO4)ccc2O[C@@H]1CN(C)Cc1ccc(C(F)(F)F)cc1 | inactive
47 | COc1ccc(NC(=O)N(C)C[C@@H]2Oc3ccc(NS(C)(=O)=O)cc3C(=O)N([C@@H](C)CO)C[C@@H]2C)cc1 | inactive
48 | CC(C)NC(=O)Nc1ccc2c(c1)C(=O)N([C@@H](C)CO)C[C@@H](C)[C@H](CN(C)C(=O)Cc1ccccc1)OCCCC[C@H](C)O2 | inactive
49 | C[C@H](CO)N1C[C@H](C)[C@H](CN(C)S(=O)(=O)c2cn(C)cn2)Oc2ccc(N(C)C)cc2C1=O | inactive
50 | COc1ccc(S(=O)(=O)N(C)C[C@H]2Oc3c(NS(=O)(=O)c4cccs4)cccc3C(=O)N([C@H](C)CO)C[C@@H]2C)cc1 | inactive

Row | SMILES | outcome
51 | CC(C)NC(=O)N(C)C[C@H]1Oc2ccc(NC(=O)CCC(F)(F)F)cc2CC(=O)N([C@@H](C)CO)C[C@@H]1C | inactive
52 | Cc1nn(-c2ccccc2)c(CC(C)(C)C(=O)O)c1C(=O)O | inactive
53 | Cc1cc(C(=O)c2ccccc2)ccc1OC(=O)COc1ccccc1[N+](=O)[O-] | inactive
54 | Cc1cc2nc(-c3ccc(NC(=O)COc4ccccc4[N+](=O)[O-])cc3)oc2cc1C | inactive
55 | NC(=O)NCC#Cc1ccc2c(c1)[C@]1(C(=O)N2)[C@H](C(=O)Nc2nc3ccccc3s2)[C@H]2C(=O)O[C@H](c3ccccc3)[C@H](c3ccccc3)N2[C@@H]1c1ccc(OCCO)cc1 | inactive
56 | C[C@@H]1CCCCO[C@H](CN(C)C(=O)CCC(F)(F)F)[C@@H](C)CN([C@@H](C)CO)C(=O)c2cc(NC(=O)c3ccncc3)ccc2O1 | inactive
57 | COc1ccc(S(=O)(=O)N(C)C[C@H]2Oc3c(NC(=O)C4CCOCC4)cccc3C(=O)N([C@@H](C)CO)C[C@@H]2C)cc1 | inactive
58 | C[C@H](CO)N1C[C@H](C)[C@H](CN(C)Cc2ccc(C(=O)O)cc2)Oc2c(NC(=O)C3CCOCC3)cccc2C1=O | inactive
59 | C[C@@H]1CN([C@@H](C)CO)C(=O)c2cc(NC(=O)C3CCCCC3)ccc2O[C@@H]1CN(C)S(=O)(=O)c1ccc(F)cc1 | inactive
60 | C[C@@H]1CN([C@@H](C)CO)C(=O)c2cccc(NC(=O)c3ccc(-c4nccs4)cc3)c2O[C@H]1CN(C)C(=O)Nc1ccccc1 | inactive
61 | C/C(=C\CC[C@H](CO)[C@@H]1CC[C@]2(C)C3=C(CC[C@@]12C)[C@@]1(C)CCC(=O)C(C)(C)C1CC3)C(=O)O (some centres undefined) | inactive
62 | C[C@@H]1CN([C@H](C)CO)C(=O)c2cccc(NC(=O)Nc3ccc4c(c3)OCO4)c2O[C@H]1CN(C)S(=O)(=O)c1ccccc1 | inactive
63 | Cc1noc(C)c1S(=O)(=O)Nc1ccc2c(c1)C(=O)N([C@H](C)CO)C[C@H](C)[C@@H](CN(C)C(=O)CCC(F)(F)F)OCCCC[C@H](C)O2 | inactive
64 | CCOc1ccc(OCC(=O)Nc2cc(C)c(Cl)cc2OC)cc1 | inactive
65 | C[C@H](CO)N1C[C@H](C)[C@H](CN(C)C(=O)Nc2ccc(C(F)(F)F)cc2)Oc2ccc(NC(=O)Nc3ccccc3)cc2C1=O | inactive
66 | C[C@@H]1CN([C@@H](C)CO)C(=O)Cc2cc(NC(=O)CCN3CCOCC3)ccc2O[C@H]1CN(C)S(=O)(=O)c1ccccc1 | inactive
67 | O=C(NCC1CCCO1)c1ccc(NC(=O)c2cc(-n3cnnc3)ccc2Cl)cc1 (centres undefined) | inactive
68 | C=C1C[C@@]23CC[C@@H]4[C@](C)(CO)CCC[C@@]4(C)[C@@H]2CC[C@@H]1C3 | inactive
69 | C[C@H](CO)N1C[C@H](C)[C@H](CN(C)C)Oc2ccc(NC(=O)Nc3ccc(F)cc3)cc2CC1=O | inactive
70 | C[C@H]1CN([C@@H](C)CO)C(=O)Cc2cc(N(C)C)ccc2O[C@@H]1CN(C)S(=O)(=O)c1ccc(F)cc1 | inactive
71 | Cc1noc(C)c1S(=O)(=O)Nc1ccc2c(c1)C(=O)N([C@H](C)CO)C[C@@H](C)[C@H](CN(C)C(=O)NC(C)C)OCCCC[C@@H](C)O2 | inactive
72 | CC(C)NC(=O)N(C)C[C@H]1OCCCC[C@@H](C)Oc2ccc(NS(C)(=O)=O)cc2C(=O)N([C@H](C)CO)C[C@H]1C | inactive
73 | COC1OC(O)C(O)C12CC[C@@]1(O2)[C@H](C)C[C@H]2OC(=O)[C@@]3(C)CCC[C@]1(C)C23 (some centres undefined) | inactive
74 | CS(=O)(=O)N(CC(=O)Nc1ccc(C(N)=O)cc1)c1cccc(C(F)(F)F)c1 | inactive
